According to the supplement of paper PMC10037445:
Whole data set: some 2,900 compounds, median “IRF Lucia reporter activity, fold change vs agonist alone” near 0.9, cut for the highest 2% near 2.8. Many of the other results were omitted from the sample, so the highest values are more common in it than they were.

Key:
RAW-Dual [1] = experiment: IRF Lucia reporter activity, fold change vs agonist alone; higher = enhanced IRF activity; settings: library stock concentration (final ~1000-fold dilution): 10 mM, agonist: MPLA (TLR4) […]
How it was run: (§1)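 RAW-Dual macrophages were seeded in DMEM at 50,000 cells/well in 384-well plates, given 50 nL of library stock by pin tool, and given a PRR agonist 1 h later. Plates were held at 37 °C, 5% CO2 for 20 hours, after which supernatant was read for IRF by QuantiLuc luminescence and for NF-κB by QuantiBlue absorbance at 620 nm. Reporter activity is expressed as fold change over wells that received agonist alone. A well was called cytotoxic when IncuCyte confluency fell below 70% of agonist controls in both mask sets.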

RAW-Dual [2] = experiment: IRF Lucia reporter activity, fold change vs agonist alone; cytotoxicity flag (confluency mask): not cytotoxic; higher = enhanced IRF activity
How it was run: as §1

RAW-Dual [3] = experiment: IRF Lucia reporter activity, fold change vs agonist alone; cytotoxicity flag (confluency mask): cytotoxic (confluency <70% of control); higher = enhanced IRF activity
How it was run: as §1

[4] = cytotoxicity flag (confluency mask): not cytotoxic
[5] = agonist: 3'3'-cGAMP (STING) 10 ug/mL

CCOC(=O)c1ccc(N)cc1.Cl
IRF Lucia reporter activity (RAW-Dual [1]; [4]): 1.01

CCOC(=O)c1ccc(N)cc1.Cl (library stock concentration (final ~1000-fold dilution): 10 mM)
IRF Lucia reporter activity (RAW-Dual [2]; [5]): 0.942
IRF Lucia reporter activity (RAW-Dual [2]; agonist: LPS (TLR4) 0.1 ug/mL): 1.15

CCn1cc(C(=O)O)c(=O)c2c(N)c(F)c(NC3CCCCC3)cc21 (library stock concentration (final ~1000-fold dilution): 10 mM)
IRF Lucia reporter activity (RAW-Dual [2]; [5]): 0.545
IRF Lucia reporter activity (RAW-Dual [2]; agonist: LPS (TLR4) 0.1 ug/mL): 0.223

CCOC(=O)c1ccc(NC2CCCCC2)c(N)c1
IRF Lucia reporter activity (RAW-Dual [1]; [4]): 1.83

CCOC(=O)c1ccc(NC2CCCCC2)c(N)c1 (library stock concentration (final ~1000-fold dilution): 10 mM)
IRF Lucia reporter activity (RAW-Dual [2]; [5]): 1.04
IRF Lucia reporter activity (RAW-Dual [2]; agonist: LPS (TLR4) 0.1 ug/mL): 4.71

NC(=O)C1CCC2CN1C(=O)N2OS(=O)(=O)O (configuration not stated) (library stock concentration (final ~1000-fold dilution): 10 mM)
IRF Lucia reporter activity (RAW-Dual [2]; [5]): 1.1
IRF Lucia reporter activity (RAW-Dual [2]; agonist: LPS (TLR4) 0.1 ug/mL): 1.21

NC(=O)C1CCC2CN1C(=O)N2OS(=O)(=O)O (configuration not stated)
IRF Lucia reporter activity (RAW-Dual [1]; [4]): 1.13

Oc1cc(CNC(=S)/C=C/c2cc(O)c(O)c(Br)c2)cc(O)c1O (library stock concentration (final ~1000-fold dilution): 10 mM)
IRF Lucia reporter activity (RAW-Dual [2]; [5]): 0.312
IRF Lucia reporter activity (RAW-Dual [2]; agonist: LPS (TLR4) 0.1 ug/mL): 4.35

O=C1CCC(N2Cc3c(OCc4ccc(CN5CCOCC5)cc4)cccc3C2=O)C(=O)N1 (configuration not stated) (library stock concentration (final ~1000-fold dilution): 10 mM)
IRF Lucia reporter activity (RAW-Dual [2]; [5]): 1.05
IRF Lucia reporter activity (RAW-Dual [2]; agonist: LPS (TLR4) 0.1 ug/mL): 1.02

COc1cc(O)c(C(=O)Nc2nc(C(=O)NCCN(C(C)C)C(C)C)cs2)cc1OC.Cl.O.O.O
IRF Lucia reporter activity (RAW-Dual [1]; [4]): 1.03

COc1cc(O)c(C(=O)Nc2nc(C(=O)NCCN(C(C)C)C(C)C)cs2)cc1OC.Cl.O.O.O (library stock concentration (final ~1000-fold dilution): 10 mM)
IRF Lucia reporter activity (RAW-Dual [2]; [5]): 0.967
IRF Lucia reporter activity (RAW-Dual [2]; agonist: LPS (TLR4) 0.1 ug/mL): 0.665

COc1ncc(-c2ccc3nccc(-c4ccnnc4)c3c2)cc1NS(=O)(=O)c1ccc(F)cc1F (library stock concentration (final ~1000-fold dilution): 10 mM)
IRF Lucia reporter activity (RAW-Dual [2]; [5]): 1.09
IRF Lucia reporter activity (RAW-Dual [2]; agonist: LPS (TLR4) 0.1 ug/mL): 3.52

COc1cc2nccc(Oc3ccc(NC(=O)Nc4ccc(F)cc4F)c(F)c3)c2cc1OC (library stock concentration (final ~1000-fold dilution): 10 mM)
IRF Lucia reporter activity (RAW-Dual [3]; [5]): 1.02
IRF Lucia reporter activity (RAW-Dual [3]; agonist: LPS (TLR4) 0.1 ug/mL): 0.826

CCCS(=O)(=O)Nc1ccc(F)c(C(=O)c2c[nH]c3ncc(-c4ccc(Cl)cc4)cc23)c1F
IRF Lucia reporter activity (RAW-Dual [1]; [4]): 0.473

COc1ncc(-c2ccc3nccc(-c4ccnnc4)c3c2)cc1NS(=O)(=O)c1ccc(F)cc1F
IRF Lucia reporter activity (RAW-Dual [1]; [4]): 1.11

COc1cc2nccc(Oc3ccc(NC(=O)Nc4ccc(F)cc4F)c(F)c3)c2cc1OC
IRF Lucia reporter activity (RAW-Dual [1]; cytotoxicity flag (confluency mask): cytotoxic (confluency <70% of control)): 1.23

CCCS(=O)(=O)Nc1ccc(F)c(C(=O)c2c[nH]c3ncc(-c4ccc(Cl)cc4)cc23)c1F (library stock concentration (final ~1000-fold dilution): 10 mM)
IRF Lucia reporter activity (RAW-Dual [2]; [5]): 0.195
IRF Lucia reporter activity (RAW-Dual [2]; agonist: LPS (TLR4) 0.1 ug/mL): 0.356
